According to PubChem BioAssay (NCATS):
Results filed as inconclusive are left out. The source made the active and inactive calls. Unless noted, calls come from the whole dose curve; as a rule, active = well fitted curve in the direction sought with a large enough effect; inconclusive = small, poorly fitted or top-dose-only effect, or another doubt; inactive = no such curve, though single readings can be large; an effect the other way counts as inactive or inconclusive.

Columns and labels:
[1] = Cytometry Cell-Based qHTS for Inhibitors of the mTORC1 Signaling Pathway in MEF cells (AID 2668);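 note: Tsc2-/- p53-/- mouse embryonic fibroblasts stably re-expressing wild-type Tsc2; percent cells positive for phospho-rpS6 Ser235/236 relative to propidium iodide stain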
Summary of the method: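 MEFs (Tsc2-/-, p53-/- stably expressing WT Tsc2) treated 24 h at 37 degree Celsius, fixed, stained with Alexa-488 anti-phospho-rpS6 Ser235/236 and propidium iodide; Acumen laser scanning. Reported as % positive cells, phospho-S6 normalized to PI.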

[2] = Validation screen for inhibitors of Lassa infection (AID 463096; calls by dose curve)
[3] = Validation screen for small molecules that induce DNA re-replication in MCF 10A normal breast cells (AID 463097); note: nearly all actives have a fitted effect of over 60% in size
Summary of the method: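 MCF 10A cells exposed to compound 48 hr at 37 C, 5% CO2, then Hoechst-stained 40 min. Laser-scanning imaging of nuclear DNA content (405 nm ex, 500-530 nm em); re-replication scored as rise in nuclei with elevated fluorescence intensity.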

[4] = molecular target: Tumor susceptibility gene 101 protein (Homo sapiens) (UniProt Q99816); test: qHTS Validation Assay for Iinhibitors of HIV-1 Budding by Blocking the Interaction of PTAP/TSG101 (AID 485342; calls by dose curve)
Sequence of Tumor susceptibility gene 101 protein (Homo sapiens) (Q99816 whole entry, looked up, the tested form may be a part): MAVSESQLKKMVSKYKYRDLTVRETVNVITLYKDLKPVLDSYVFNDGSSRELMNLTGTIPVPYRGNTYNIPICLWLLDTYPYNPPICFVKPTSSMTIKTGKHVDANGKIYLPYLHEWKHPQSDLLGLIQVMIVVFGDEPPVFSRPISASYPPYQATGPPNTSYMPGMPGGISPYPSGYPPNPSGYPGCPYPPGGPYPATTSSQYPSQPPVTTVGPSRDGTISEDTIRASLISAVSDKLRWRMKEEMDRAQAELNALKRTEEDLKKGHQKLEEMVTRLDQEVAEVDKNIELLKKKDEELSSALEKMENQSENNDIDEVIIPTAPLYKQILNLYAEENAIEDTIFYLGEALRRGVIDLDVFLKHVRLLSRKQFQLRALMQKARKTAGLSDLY
Summary of the method: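 Tsg101 binding domain (10 uM) with FITC-labeled PTAP peptide (50 nM) in HEPES pH 7.5 buffer, 20 min at r.t. with compounds. Binding measured by fluorescence polarization.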

[5] = qHTS Validation Assay to Find Inhibitors of Chronic Active B-Cell Receptor Signaling (AID 485345; active = well fitted curve in the direction sought with a large enough effect in the main read-out, with a control signal flat, not every such curve was filed as active)
Summary of the method: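 Read-out: ratio of filter-corrected green (IkappaBalpha fusion) to red (native) luciferase signal in doxycycline-induced TMD8 cells after 4 h at 37C. Titration spanned 46 uM–3 nM; Data were normalised to basal cells and 10 uM MG-132 wells.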

[6] = molecular target: Beta-2 adrenergic receptor (Homo sapiens) (UniProt P07550); test: qHTS validation assay of beta-arrestin-biased ligands of beta2-adrenergic receptor (AID 485366)
Summary of the method: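 Tango cells expressing recombinant beta2-AR and beta-arrestin with tTA-driven luciferase, in DMEM with 1% FBS. Compounds were titrated up to 46 microM for 18 hr at 37 degrees C. Luminescence was read 15 min after substrate; curves were fitted and class-assigned.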

[7] = molecular target: ATP-dependent 6-phosphofructokinase (Trypanosoma brucei brucei) (UniProt O15648); test: qHTS Validation Assay to Find Inhibitors of T. brucei phosphofructokinase (AID 485368); settings: T. brucei PFK enzyme assay, qHTS 7-point titration; at 57.5 µM (top of the series)
Summary of the method: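 Activity was read as ADP production by luminescence (ADP-Glo) after 45 min at room temperature. The enzyme was 1.25nM PFK in 0.1M TEA pH 8.0 with 0.5 mM F6P, 0.1mM ATP and 5 mM MgCl2. Compounds were titrated up to 57 uM and % activity normalized to no-enzyme and full-enzyme controls.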

[8] = Quantitative high throughput screen for delayed death inhibitors of the malarial parasite plastid, 96 hour incubation (AID 488745); note: nearly all actives have a fitted effect of over 70% in size
Summary of the method: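 P. falciparum carrying an integrated firefly luciferase reporter, grown in erythrocytes (2% hematocrit, 0.1% parasitemia final) in RPMI 1640/0.5% Albumax, was exposed to compound for 96 h (two generations) at 37 C, 5% CO2. Luminescence decrease indicated growth inhibition.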

[9] = Quantitative high throughput screen for delayed death inhibitors of the malarial parasite plastid, 48 hour incubation (AID 488752); note: nearly all actives have a fitted effect of over 65% in size
Summary of the method: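 Erythrocytes infected with P. falciparum carrying an integrated firefly luciferase reporter (2% hematocrit, 0.1% parasitemia final) were exposed to compounds in RPMI 1640/0.5% Albumax for 48 h at 37 C, 5% CO2. Growth inhibition was scored as reduced luminescence.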

[10] = molecular target: Thioredoxin reductase 1, cytoplasmic (Rattus norvegicus) (UniProt O89049); test: qHTS Assay for Substrates of Mammalian Selenoprotein Thioredoxin Reductase 1 (TrxR1) (AID 488772);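 note: NADPH fluorescence in the first read after selenite addition and not the 8 min delta; a drop in NADPH fluorescence below the no-compound background marks a TrxR1 substrate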
Summary of the method: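 Quantitative HTS in Tris-HCl buffer at pH 7.5 with EDTA and Tween-20, using rat TrxR1, 400 uM NADPH and 400 uM selenite (final). A fall in initial NADPH fluorescence relative to background marked substrate behaviour.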

[11] = molecular target: M-phase phosphoprotein 8 (Homo sapiens) (UniProt Q99549); test: qHTS Validation Assay for Inhibitors for MPP8 Chromodomain Interactions with Methylated Histone Tails (AID 488949); note: top concentration of the series differs between compounds; nearly all actives have a fitted effect of over 55% in size
Sequence of M-phase phosphoprotein 8 (Homo sapiens) (Q99549 whole entry, looked up): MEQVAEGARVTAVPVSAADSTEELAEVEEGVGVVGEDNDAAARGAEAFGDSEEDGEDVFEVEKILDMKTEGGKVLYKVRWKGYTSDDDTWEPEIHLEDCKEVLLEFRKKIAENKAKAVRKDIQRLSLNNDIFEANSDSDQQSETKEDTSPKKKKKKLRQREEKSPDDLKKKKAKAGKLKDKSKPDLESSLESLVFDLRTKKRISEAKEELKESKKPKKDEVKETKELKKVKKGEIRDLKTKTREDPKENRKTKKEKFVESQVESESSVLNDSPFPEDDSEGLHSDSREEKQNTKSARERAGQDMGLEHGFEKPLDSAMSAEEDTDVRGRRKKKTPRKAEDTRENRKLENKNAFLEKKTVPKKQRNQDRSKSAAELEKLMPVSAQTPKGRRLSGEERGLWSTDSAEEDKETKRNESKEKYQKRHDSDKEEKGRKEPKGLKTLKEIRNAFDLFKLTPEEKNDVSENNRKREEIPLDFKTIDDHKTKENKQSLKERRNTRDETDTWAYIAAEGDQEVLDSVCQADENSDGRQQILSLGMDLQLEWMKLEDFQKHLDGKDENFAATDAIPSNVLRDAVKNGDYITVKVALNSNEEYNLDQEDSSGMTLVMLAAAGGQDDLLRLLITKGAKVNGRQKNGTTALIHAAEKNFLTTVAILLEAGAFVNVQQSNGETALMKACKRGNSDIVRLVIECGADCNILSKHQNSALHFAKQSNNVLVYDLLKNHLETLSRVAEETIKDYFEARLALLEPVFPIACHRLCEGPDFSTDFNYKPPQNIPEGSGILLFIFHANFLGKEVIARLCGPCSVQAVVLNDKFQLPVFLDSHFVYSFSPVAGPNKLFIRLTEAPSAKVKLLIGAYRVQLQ
Summary of the method: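 MPP8 (50 nM) was pre-bound to 50 nM biotinylated H3(1-18)K9me3 peptide in PBS pH 7.4 with 0.01% Tween-20. Compounds were then added for 30 min at room temperature, and complex disruption was read by AlphaScreen with streptavidin donor and nickel-chelate acceptor beads.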

[12] = molecular target: Chromobox protein homolog 1 (Homo sapiens) (UniProt P83916); test: qHTS Validation Assay for Inhibitors of HP1-beta Chromodomain Interactions with Methylated Histone Tails (AID 488953);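 note: loss of AlphaScreen luminescence from HP1-beta binding biotinylated H3K9me3 peptide; nearly all actives have a fitted effect of over 50% in size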
Sequence of Chromobox protein homolog 1 (Homo sapiens) (P83916 whole entry, looked up): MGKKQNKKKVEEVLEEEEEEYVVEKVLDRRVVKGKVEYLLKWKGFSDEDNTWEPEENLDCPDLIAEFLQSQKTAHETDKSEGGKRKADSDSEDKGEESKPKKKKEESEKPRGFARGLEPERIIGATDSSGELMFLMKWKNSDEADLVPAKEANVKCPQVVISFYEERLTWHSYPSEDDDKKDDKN
Summary of the method: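 HP1-beta (50 nM) was preincubated 30 min at room temperature with biotinylated H3(1-18)K9me3 peptide (50 nM) in PBS pH 7.4, 0.01% Tween-20, then with compounds 30 min. AlphaScreen signal was read after streptavidin donor/nickel chelate acceptor beads (10 ug/mL final).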

[13] = molecular target: Transient receptor potential cation channel subfamily V member 1 (Homo sapiens) (UniProt Q8NER1); test: HTS Assay for Compounds that Act as Enhancers of the Vanilloid Receptor 1 (AID 488979)
Sequence of Transient receptor potential cation channel subfamily V member 1 (Homo sapiens) (Q8NER1 whole entry, looked up): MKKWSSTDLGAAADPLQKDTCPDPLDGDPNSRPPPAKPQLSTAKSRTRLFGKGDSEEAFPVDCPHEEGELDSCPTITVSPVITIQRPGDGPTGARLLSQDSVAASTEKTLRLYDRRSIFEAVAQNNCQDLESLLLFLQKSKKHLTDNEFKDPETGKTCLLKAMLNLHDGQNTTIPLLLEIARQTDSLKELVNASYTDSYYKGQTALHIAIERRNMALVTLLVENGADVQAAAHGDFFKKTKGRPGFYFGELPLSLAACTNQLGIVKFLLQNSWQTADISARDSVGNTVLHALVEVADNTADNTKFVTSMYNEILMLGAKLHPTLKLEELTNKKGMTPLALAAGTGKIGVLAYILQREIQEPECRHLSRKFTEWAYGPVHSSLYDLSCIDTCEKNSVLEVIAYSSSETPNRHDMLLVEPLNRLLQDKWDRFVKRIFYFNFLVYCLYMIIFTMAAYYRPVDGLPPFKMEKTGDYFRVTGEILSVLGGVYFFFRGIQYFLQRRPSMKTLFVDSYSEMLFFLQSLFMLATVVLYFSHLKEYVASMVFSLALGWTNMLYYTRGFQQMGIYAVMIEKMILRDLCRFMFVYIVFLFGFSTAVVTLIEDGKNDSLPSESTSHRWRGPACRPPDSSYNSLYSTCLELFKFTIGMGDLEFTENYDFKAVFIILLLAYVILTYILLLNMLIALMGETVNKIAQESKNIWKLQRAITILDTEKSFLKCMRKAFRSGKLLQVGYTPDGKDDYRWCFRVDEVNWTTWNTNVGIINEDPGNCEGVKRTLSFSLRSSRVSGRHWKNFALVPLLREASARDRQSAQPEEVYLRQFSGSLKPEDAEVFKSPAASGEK
Summary of the method: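 Calcium influx kinetics via Fluo-8 (480/520 nm) in TRPV1-expressing cells, 2000/well cultured overnight at 35.5C. Compound-alone read 3 min (agonist phase), followed by EC20 capsaicin challenge for 2 min (enhancer phase).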

[14] = molecular target: Thyrotropin receptor (Homo sapiens) (UniProt P16473); test: qHTS Assay for Antagonists of the Thyroid Stimulating Hormone Receptor (AID 488980)
Sequence of Thyrotropin receptor (Homo sapiens) (P16473 whole entry, looked up): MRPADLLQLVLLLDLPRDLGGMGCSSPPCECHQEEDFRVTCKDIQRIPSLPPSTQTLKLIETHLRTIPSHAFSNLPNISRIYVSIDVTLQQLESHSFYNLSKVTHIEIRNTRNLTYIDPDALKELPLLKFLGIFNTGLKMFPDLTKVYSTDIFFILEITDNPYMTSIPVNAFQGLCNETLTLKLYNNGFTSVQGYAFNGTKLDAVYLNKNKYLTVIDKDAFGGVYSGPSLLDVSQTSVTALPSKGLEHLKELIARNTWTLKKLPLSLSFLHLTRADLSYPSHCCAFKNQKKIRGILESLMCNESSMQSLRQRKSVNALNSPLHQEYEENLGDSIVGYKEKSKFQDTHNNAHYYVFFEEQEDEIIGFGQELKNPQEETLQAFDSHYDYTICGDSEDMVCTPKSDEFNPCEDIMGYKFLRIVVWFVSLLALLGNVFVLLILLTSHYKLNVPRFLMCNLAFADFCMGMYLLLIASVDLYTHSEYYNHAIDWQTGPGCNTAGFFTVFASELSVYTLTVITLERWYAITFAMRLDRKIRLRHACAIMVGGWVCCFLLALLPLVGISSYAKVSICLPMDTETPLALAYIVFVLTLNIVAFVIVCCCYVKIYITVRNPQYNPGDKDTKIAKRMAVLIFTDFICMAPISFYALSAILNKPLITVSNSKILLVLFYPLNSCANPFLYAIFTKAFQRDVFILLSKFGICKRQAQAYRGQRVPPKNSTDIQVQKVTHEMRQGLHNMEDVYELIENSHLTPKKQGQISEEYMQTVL
Summary of the method: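 TSHR-transfected HEK293 cells (2000/well) in HEPES-buffered HBSS with 70 uM RO 20-1724 were stimulated with 4 nM TSH (EC80, final) in the presence of compound. cAMP was measured by HTRF competition after lysis and 30 min at RT.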

[15] = molecular target: D(1A) dopamine receptor (Homo sapiens) (UniProt P21728); test: HTS Assay for Allosteric Agonists of the Human D1 Dopamine Receptor: Primary Screen for Agonists (AID 488981)
Summary of the method: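 Calcium flux in an inducible, force-coupled HEK293 Trex D1 line (overnight at 30 C): agonist mode is the 180 s kinetic read after compound; potentiator mode is the following 180 s read after dopamine at EC20.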

[16] = molecular target: Ubiquitin carboxyl-terminal hydrolase 2 (Homo sapiens) (UniProt O75604); test: qHTS Validation Assay for Inhibitors of Ubiquitin-specific Protease USP2a Using CHOP2 as the Reporter (AID 463106)
Summary of the method: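 10nM USP2 core + cpd, 30min RT; add 25nM Ub-CHOP2/25nM substrate; 60min RT; FI 485/531nm. Buffer Tris pH 8.0, CaCl2, BME, CHAPS. Norm. to NEM = 100% inhibition; time-zero read flags fluorescent artifacts.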

[17] = molecular target: Flap endonuclease 1 (Homo sapiens) (UniProt P39748); test: qHTS Validation Assay for the Inhibitors of Human Flap endonuclease 1 (FEN1) (AID 488816)
Sequence of Flap endonuclease 1 (Homo sapiens) (P39748 whole entry, looked up): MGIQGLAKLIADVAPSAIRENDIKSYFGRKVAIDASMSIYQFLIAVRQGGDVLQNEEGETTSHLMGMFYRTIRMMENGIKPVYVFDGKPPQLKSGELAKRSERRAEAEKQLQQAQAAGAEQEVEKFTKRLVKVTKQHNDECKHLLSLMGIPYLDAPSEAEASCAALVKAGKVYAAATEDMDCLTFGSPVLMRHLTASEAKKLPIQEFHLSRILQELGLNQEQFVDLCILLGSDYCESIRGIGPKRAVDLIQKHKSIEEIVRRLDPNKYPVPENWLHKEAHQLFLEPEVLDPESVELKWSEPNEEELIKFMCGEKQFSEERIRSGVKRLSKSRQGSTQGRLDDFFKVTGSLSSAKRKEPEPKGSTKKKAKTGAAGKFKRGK
Summary of the method: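 Readings taken at 0 and 15 min after starting the reaction with 50 nM (final) substrate supplied the signal. Compounds had first sat with 10 nM FEN1 reagent for 15 min at room temperature. Values come from Hill-equation concentration-response fits.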

[18] = molecular target: Methanococcus maripaludis chaperonin (MmCpn) (UniProt Q6LX38); test: High-Throughput Screening for Modulators of Cytosolic Chaperonin Activity: MmCpn Primary Screen (AID 488978);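 note: 50 nM MmCpn enzyme hydrolysing 30 µM ATP at 37 °C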
Summary of the method: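 MmCpn at 50 nM final was preincubated 5 min at RT with compound. ATP was then added at 30 uM final for 10 min at 37 C. ADP formed was detected by Transcreener HTRF (665/590 nm).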

[19] = molecular target: DNA polymerase III PolC-type (Bacillus subtilis (strain 168)) (UniProt P13267); test: qHTS Validation Assay for the Inhibitors of DNA Replication in Gram-Positive Bacteria (AID 485295);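 note: PicoGreen fluorescence of double-stranded DNA made on primed circular M13 template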
Sequence of DNA polymerase III PolC-type (Bacillus subtilis (strain 168)) (P13267 whole entry, looked up): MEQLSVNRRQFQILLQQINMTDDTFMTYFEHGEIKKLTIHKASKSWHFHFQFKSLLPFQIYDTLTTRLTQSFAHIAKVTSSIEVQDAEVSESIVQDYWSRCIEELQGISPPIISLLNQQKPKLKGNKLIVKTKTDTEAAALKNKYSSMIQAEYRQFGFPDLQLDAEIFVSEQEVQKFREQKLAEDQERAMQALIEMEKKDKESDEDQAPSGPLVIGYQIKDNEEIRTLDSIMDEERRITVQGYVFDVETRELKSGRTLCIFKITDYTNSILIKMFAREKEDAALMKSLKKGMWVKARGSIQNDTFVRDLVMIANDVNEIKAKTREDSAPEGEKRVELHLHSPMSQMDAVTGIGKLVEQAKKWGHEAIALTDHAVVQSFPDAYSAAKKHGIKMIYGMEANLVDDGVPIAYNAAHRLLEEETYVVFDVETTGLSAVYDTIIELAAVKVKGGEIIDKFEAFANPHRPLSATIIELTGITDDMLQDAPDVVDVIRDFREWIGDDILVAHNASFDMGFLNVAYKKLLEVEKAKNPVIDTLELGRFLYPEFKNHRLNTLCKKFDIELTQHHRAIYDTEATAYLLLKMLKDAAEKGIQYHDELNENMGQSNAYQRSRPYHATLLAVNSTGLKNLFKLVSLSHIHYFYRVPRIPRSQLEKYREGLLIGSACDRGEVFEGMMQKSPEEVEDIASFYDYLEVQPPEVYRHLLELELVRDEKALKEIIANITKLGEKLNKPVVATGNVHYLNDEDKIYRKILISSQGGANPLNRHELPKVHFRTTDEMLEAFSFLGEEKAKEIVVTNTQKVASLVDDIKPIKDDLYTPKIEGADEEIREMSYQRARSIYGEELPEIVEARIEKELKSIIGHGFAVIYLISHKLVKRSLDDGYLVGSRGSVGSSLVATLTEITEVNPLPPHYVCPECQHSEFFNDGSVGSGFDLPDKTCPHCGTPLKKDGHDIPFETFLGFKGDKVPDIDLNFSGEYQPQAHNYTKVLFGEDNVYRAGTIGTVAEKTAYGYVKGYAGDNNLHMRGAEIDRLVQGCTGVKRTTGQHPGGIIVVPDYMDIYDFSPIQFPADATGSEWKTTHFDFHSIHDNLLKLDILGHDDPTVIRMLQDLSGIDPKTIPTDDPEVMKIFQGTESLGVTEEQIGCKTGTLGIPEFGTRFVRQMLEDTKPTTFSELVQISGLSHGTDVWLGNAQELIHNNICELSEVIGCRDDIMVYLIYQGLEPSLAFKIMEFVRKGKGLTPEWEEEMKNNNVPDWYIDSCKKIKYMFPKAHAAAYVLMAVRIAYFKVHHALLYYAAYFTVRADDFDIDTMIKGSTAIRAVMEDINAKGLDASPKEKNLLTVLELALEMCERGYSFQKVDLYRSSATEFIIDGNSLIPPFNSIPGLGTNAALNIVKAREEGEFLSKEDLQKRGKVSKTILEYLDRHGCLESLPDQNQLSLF
Summary of the method: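 Reconstituted B. subtilis Pol III holoenzyme (PolC, beta clamp, SSB, primase) preincubated with compound, then M13Gori single-stranded circular template with dNTPs/NTPs added; room temperature reaction. Stopped with EDTA/PicoGreen; dsDNA fluorescence read, EDTA as full-inhibition control.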

[20] = molecular target: Thioredoxin reductase 1, cytoplasmic (Rattus norvegicus) (UniProt O89049); test: qHTS Assay for Inhibitors of Mammalian Selenoprotein Thioredoxin Reductase 1 (TrxR1) (AID 488773); settings: Potency: inhibition;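 note: drop in NADPH fluorescence over an 8 min run after selenite addition; nearly all actives have a fitted effect of over 40% in size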
Summary of the method: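 Steps: enzyme (90 nM) plus NADPH (400 uM final), 5 min at ~22 deg C; compound added, 15 min; selenite (400 uM final) added; fluorescence followed for 8 min. Concentration-response curves derived from the normalized delta values.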

Measured: Potency

CCCN1CCC[C@H](c2cccc(O)c2)C1
not listed: [16] | [17] | [18] | [19] | [20]
inactive: all other assays above

CCCCc1ccc(C(=O)O)nc1
not listed: [19] | [20]
inactive: all other assays above

Cc1nccc2c1[nH]c1ccccc12
not listed: [5] | [7] | [16] | [17]
inactive: all other assays above

CNCCc1c[nH]c2ccc(O)cc12
not listed: [8] | [12] | [16] | [19] | [20]
inactive: all other assays above

C[C@@H]1O[C@H](C[N+](C)(C)C)C[C@H]1O
not listed: [16] | [19] | [20]
inactive: all other assays above

S=C(NC1CCCCC1)N1CCC(c2cnc[nH]2)CC1
not listed: [12] | [13] | [16] | [19] | [20]
inactive: all other assays above

NC(=NCCC[C@H](N)C(=O)O)N[N+](=O)[O-]
not listed: [8] | [16] | [19] | [20]
inactive: all other assays above

NCc1cc(=O)[nH]o1
not listed: [7] | [16] | [20]
inactive: all other assays above

NC(CP(=O)(O)O)C(=O)O (configuration not stated)
not listed: [16] | [19] | [20]
inactive: all other assays above

CC1=NN=C(c2ccc(N)cc2)c2cc3c(cc2C1)OCO3
not listed: [7] | [16] | [20]
inactive: all other assays above

C#CCOC(=O)C1=CCCN(C)C1
not listed: [7] | [16] | [20]
inactive: all other assays above

NC1CC1c1ccccc1 (configuration not stated)
not listed: [15] | [16] | [18] | [19] | [20]
inactive: all other assays above

CCCN(CCC)[C@@H]1CCc2ccc(O)cc2C1
not listed: [16] | [19] | [20]
inactive: all other assays above
